# Results filed as inconclusive are left out. The source holds several records for some structures; these can differ, active in one and inactive in another. Activity calls are given as the source filed them. How the source made its calls, unless noted: active means hit-call score of the fitted dose curve at least 0.9, where 1 is the maximum; inconclusive means response in the unintended direction; inactive means score below 0.9.
# Key:
# NCBI gene 24521 = assay: NVS_IC_rKATPCh: NovaScreen (NVS) Ion Channel Assay for rat Potassium Channel, ATP-Sensitive (KATPCh) (AID 2283319)
# Procedure, shortened: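 Rat cortical membranes; radioligand binding at ATP-sensitive K channel site, filter-based scintillation counting 2 h after dosing. Single-point duplicate screen at 25 uM, hits rerun in concentration-response up to 50 uM; loss of signal versus DMSO.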
# [1] = molecular target: rat Glutamate, AMPA Site (AMPA), Gria1 (gene 50592) (UniProt P19490); assay: NVS_LGIC_rAMPA: NovaScreen (NVS) Ligand-Gated Ion Channel Assay for rat Glutamate, AMPA Site (AMPA) (AID 2283324)
# Procedure, shortened: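 Rat forebrain membranes; radioligand binding read 1 h after dosing by filtration and scintillation counting. Duplicate single-point screen at 25 uM, then concentration-response to 50 uM for threshold hits (e.g. 30% inhibition); loss of signal vs DMSO.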
# [2] = molecular target: Voltage-gated inwardly rectifying potassium channel KCNH2 (Homo sapiens) (UniProt Q12809); assay: NVS_IC_hKhERGCh: NovaScreen (NVS) Ion Channel Assay for human Potassium Channel ERG (KhERGCh) (AID 2283333)
# Procedure, shortened: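 Cell-free radioligand competition binding on hERG protein extracted from CHO cells, read by filter-based scintillation counting 0.75 h after dosing. Primary screen at 25 uM in duplicate, actives followed in concentration series. Signal loss fitted versus DMSO.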
# [3] = molecular target: rat Oxytocin Receptor (OXT), Oxtr (gene 25342) (UniProt P70536); assay: NVS_GPCR_rOXT: NovaScreen (NVS) G Protein-Coupled Receptor Assay for rat Oxytocin Receptor (OXT) (AID 2283330)
# Procedure, shortened: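 Radioligand displacement on rat uterine membranes, 1 h incubation, filter-based scintillation counting. Chemicals were screened in duplicate at 25 uM, and those passing threshold were retested in concentration-response up to 50 uM. Loss of binding was fitted versus DMSO.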
# [4] = molecular target: rat Gamma-Aminobutyric Acid Type A Receptor, Non-Selective (GABAR-NonSelective), Gabra1 (gene 29705) (UniProt P62813); assay: NVS_LGIC_rGABAR_NonSelective: NovaScreen (NVS) Ligand-Gated Ion Channel Assay for rat Gamma-Aminobutyric Acid Type A Receptor, Non-Selective (GABAR-NonSelective) (AID 2283326)
# Procedure, shortened: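 Radioligand displacement on rat whole-brain extract, 1 h, filter scintillation readout; signal loss fitted versus DMSO. Primary screen in duplicate at 25 uM; hits (e.g. ≥30% inhibition) retested in concentration-response up to 50 uM.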
# [5] = molecular target: rat Glutamate, NMDA Agonist Site (GluNMDA), Grin1 (gene 24408) (UniProt P35439); assay: NVS_LGIC_rGluNMDA_Agonist: NovaScreen (NVS) Ligand-Gated Ion Channel Assay for rat Glutamate, NMDA Agonist Site (GluNMDA) (AID 2283327)
# Procedure, shortened: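 Rat forebrain membranes, radioligand binding in the agonist-site protocol; 1 h after dosing; filter-based scintillation counting. Single-concentration duplicate screen at 25 uM, then concentration-response up to 50 uM for actives; gain-of-signal vs DMSO.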
# [6] = molecular target: human Androgen Receptor (AR), AR (gene 367) (UniProt P10275); assay: NVS_NR_hAR: NovaScreen (NVS) Nuclear Receptor Binding Assay for human Androgen Receptor (AR) (AID 2283332)
# Procedure, shortened: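 LnCAP cell-free extract; radioligand displacement read by scintillation counting after 20 h. Primary screen single concentration 25 uM in duplicate, actives then run as concentration series; loss-of-signal fitted relative to DMSO baseline.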
# [7] = molecular target: Glutamate receptor ionotropic, kainate 1 (Rattus norvegicus) (UniProt P22756); assay: NVS_IC_rKAR: NovaScreen (NVS) Ion Channel Assay for rat Kainic Acid Receptors (KAR) (AID 2283334; active means hit-call score of the fitted dose curve at least 0.9, where 1 is the maximum; inactive means score below 0.9)
# Procedure, shortened: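 Radioligand displacement binding using rat forebrain membranes, 1 h incubation, filter-based scintillation counting. Screened in duplicate at 25 uM, with actives retested in concentration-response up to 50 uM; fitted against DMSO.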
# [8] = molecular target: rat Thyrotropin Releasing Hormone Receptor (TRH), Trhr (gene 25570) (UniProt Q01717); assay: NVS_GPCR_rTRH: NovaScreen (NVS) G Protein-Coupled Receptor Assay for rat Thyrotropin Releasing Hormone Receptor (TRH) (AID 2283329);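 further: hit means lower bound tracer signal versus DMSO baseline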
# Procedure, shortened: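 Competitive radioligand binding on rat forebrain membrane preparations, with filtration and scintillation readout after 4 h. Primary testing in duplicate at 25 uM; actives confirmed in concentration-response. DMSO defined baseline.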
# [9] = molecular target: rat Peripheral-type Benzodiazepine Receptor (PBR), Tspo (gene 24230) (UniProt P16257); assay: NVS_MP_rPBR: NovaScreen (NVS) Membrane Protein Assay for rat Peripheral-type Benzodiazepine Receptor (PBR) (AID 2283335)
# Procedure, shortened: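 Radioligand displacement, rat kidney membrane prep, 1 h exposure, filter-based scintillation read; DMSO baseline, loss-of-signal scored. Primary screen at 25 uM in duplicate, actives followed up in concentration series.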
# [10] = molecular target: human Peripheral-type Benzodiazepine Receptor (PBR), TSPO (gene 706) (UniProt P30536); assay: NVS_MP_hPBR: NovaScreen (NVS) Membrane Protein Assay for human Peripheral-type Benzodiazepine Receptor (PBR) (AID 2283331);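 further: hits reduce radioligand binding relative to DMSO baseline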
# Procedure, shortened: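 Radioligand displacement on human colonic cell membranes, 1 h incubation; bound radioactivity by filtration and scintillation counting. Primary screen in duplicate at 25 uM single concentration, actives followed up in concentration series; loss of binding versus DMSO.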
# [11] = molecular target: Small conductance calcium-activated potassium channel protein 1 (Rattus norvegicus) (UniProt P70606); assay: NVS_IC_rKCaCh: NovaScreen (NVS) Ion Channel Assay for rat Potassium Channel, Ca2+ Act., VI (KCaCh) (AID 2283336)
# Procedure, shortened: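 Radioligand binding to rat forebrain membranes, cell-free, read 1 hour after dosing by filter-based scintillation counting. Compounds first run in duplicate at 25 uM, actives then in concentration series; loss of signal vs DMSO indicates displacement.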
# Chain of Voltage-gated inwardly rectifying potassium channel KCNH2 (Homo sapiens) (Q12809 whole entry, looked up): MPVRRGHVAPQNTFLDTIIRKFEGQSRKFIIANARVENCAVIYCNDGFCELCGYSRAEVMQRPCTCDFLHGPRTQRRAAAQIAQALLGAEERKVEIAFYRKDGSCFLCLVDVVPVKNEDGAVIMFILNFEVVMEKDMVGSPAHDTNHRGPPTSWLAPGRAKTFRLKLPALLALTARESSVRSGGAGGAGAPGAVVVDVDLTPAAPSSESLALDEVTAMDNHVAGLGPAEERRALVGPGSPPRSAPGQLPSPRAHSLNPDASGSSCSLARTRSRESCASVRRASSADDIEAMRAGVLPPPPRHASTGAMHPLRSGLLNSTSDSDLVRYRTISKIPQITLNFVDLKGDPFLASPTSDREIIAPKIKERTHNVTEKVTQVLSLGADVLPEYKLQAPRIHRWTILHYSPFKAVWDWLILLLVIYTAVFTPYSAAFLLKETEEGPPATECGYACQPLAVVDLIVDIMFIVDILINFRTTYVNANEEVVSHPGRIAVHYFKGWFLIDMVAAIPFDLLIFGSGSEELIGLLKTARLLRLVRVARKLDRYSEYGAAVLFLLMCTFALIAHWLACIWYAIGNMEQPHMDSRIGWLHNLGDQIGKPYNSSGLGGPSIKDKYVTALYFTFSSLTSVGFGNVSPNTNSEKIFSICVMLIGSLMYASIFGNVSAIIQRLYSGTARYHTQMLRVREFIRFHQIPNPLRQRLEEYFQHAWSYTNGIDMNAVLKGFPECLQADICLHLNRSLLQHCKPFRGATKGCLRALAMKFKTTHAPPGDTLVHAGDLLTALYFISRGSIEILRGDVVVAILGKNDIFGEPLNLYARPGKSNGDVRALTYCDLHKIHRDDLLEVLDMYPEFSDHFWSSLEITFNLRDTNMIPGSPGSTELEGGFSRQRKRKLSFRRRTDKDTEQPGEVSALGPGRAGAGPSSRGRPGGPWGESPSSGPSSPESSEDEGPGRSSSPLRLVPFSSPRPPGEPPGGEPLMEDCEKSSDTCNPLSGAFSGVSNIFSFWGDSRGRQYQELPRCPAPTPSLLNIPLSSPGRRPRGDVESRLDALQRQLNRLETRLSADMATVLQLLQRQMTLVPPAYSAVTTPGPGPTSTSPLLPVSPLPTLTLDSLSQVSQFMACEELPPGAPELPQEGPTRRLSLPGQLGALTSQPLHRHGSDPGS
# Chain of rat Peripheral-type Benzodiazepine Receptor (PBR), Tspo (gene 24230) (P16257 whole entry, looked up): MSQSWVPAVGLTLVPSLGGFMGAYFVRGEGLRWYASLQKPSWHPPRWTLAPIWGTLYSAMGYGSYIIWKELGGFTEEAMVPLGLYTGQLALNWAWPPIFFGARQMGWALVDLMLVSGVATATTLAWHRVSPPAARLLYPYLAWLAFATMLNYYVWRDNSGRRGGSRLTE
# Chain of rat Thyrotropin Releasing Hormone Receptor (TRH), Trhr (gene 25570) (Q01717 whole entry, looked up): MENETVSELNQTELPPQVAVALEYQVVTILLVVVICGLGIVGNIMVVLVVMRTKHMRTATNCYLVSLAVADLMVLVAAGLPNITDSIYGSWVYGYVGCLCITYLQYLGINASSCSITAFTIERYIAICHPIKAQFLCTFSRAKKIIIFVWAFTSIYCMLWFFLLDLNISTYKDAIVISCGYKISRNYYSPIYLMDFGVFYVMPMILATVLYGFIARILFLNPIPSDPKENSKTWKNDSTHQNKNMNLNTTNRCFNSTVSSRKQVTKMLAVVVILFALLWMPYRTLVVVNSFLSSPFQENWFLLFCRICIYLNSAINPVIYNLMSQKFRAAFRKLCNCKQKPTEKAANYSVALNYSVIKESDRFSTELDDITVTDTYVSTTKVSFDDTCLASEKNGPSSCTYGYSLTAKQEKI
# Chain of human Peripheral-type Benzodiazepine Receptor (PBR), TSPO (gene 706) (P30536 whole entry, looked up): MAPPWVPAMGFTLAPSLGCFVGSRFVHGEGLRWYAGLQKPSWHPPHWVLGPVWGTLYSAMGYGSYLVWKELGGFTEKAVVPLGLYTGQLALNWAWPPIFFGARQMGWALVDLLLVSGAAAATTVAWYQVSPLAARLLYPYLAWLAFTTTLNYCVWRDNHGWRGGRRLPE
# Chain of human Androgen Receptor (AR), AR (gene 367) (P10275 whole entry, looked up): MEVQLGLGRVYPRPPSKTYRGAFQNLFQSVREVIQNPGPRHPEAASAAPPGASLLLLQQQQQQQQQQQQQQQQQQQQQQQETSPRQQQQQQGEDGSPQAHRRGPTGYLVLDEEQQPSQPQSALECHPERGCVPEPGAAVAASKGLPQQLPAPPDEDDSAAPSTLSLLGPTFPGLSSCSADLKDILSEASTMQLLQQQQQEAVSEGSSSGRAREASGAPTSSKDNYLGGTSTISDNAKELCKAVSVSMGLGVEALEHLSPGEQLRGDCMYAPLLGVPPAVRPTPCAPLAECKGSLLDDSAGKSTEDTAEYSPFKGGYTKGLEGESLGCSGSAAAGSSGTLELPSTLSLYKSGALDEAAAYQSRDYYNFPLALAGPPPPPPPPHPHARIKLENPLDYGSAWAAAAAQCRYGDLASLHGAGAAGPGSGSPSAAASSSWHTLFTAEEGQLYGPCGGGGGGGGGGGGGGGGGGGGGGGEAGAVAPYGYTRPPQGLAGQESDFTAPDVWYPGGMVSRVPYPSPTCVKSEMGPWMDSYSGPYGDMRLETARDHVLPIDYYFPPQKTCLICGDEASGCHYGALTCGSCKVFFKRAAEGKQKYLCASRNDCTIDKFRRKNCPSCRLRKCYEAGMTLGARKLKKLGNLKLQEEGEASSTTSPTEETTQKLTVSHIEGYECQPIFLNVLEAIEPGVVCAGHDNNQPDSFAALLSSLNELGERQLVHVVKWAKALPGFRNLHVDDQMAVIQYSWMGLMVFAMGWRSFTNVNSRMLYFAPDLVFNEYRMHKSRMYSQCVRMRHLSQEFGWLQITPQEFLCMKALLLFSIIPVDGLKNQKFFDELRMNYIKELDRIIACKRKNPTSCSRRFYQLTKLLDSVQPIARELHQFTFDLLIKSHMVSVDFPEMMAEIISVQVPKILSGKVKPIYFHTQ
# Chain of Glutamate receptor ionotropic, kainate 1 (Rattus norvegicus) (P22756 whole entry, looked up): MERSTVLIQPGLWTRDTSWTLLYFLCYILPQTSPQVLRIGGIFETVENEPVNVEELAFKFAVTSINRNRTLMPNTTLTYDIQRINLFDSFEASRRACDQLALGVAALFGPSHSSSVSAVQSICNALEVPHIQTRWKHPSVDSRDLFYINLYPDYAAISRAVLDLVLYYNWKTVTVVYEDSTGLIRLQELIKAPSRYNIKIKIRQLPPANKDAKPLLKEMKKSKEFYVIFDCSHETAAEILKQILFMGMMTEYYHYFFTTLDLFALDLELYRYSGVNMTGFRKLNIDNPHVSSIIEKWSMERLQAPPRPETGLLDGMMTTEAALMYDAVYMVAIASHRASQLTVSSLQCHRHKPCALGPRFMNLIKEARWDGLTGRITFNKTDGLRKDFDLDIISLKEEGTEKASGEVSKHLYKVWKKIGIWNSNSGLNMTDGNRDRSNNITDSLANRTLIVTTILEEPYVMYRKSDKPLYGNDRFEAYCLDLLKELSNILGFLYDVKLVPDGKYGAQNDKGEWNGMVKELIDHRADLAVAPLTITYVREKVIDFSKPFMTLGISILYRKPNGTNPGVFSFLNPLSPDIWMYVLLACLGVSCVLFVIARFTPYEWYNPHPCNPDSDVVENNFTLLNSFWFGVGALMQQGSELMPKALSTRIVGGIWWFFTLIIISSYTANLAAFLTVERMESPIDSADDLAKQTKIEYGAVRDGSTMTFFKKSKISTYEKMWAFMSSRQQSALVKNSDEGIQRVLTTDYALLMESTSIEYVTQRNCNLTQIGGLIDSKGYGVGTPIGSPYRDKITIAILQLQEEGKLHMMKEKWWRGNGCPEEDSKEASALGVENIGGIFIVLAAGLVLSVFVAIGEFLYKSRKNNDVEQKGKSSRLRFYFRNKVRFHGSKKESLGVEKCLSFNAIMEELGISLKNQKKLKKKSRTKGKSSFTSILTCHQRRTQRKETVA
# Chain of rat Glutamate, AMPA Site (AMPA), Gria1 (gene 50592) (P19490 whole entry, looked up): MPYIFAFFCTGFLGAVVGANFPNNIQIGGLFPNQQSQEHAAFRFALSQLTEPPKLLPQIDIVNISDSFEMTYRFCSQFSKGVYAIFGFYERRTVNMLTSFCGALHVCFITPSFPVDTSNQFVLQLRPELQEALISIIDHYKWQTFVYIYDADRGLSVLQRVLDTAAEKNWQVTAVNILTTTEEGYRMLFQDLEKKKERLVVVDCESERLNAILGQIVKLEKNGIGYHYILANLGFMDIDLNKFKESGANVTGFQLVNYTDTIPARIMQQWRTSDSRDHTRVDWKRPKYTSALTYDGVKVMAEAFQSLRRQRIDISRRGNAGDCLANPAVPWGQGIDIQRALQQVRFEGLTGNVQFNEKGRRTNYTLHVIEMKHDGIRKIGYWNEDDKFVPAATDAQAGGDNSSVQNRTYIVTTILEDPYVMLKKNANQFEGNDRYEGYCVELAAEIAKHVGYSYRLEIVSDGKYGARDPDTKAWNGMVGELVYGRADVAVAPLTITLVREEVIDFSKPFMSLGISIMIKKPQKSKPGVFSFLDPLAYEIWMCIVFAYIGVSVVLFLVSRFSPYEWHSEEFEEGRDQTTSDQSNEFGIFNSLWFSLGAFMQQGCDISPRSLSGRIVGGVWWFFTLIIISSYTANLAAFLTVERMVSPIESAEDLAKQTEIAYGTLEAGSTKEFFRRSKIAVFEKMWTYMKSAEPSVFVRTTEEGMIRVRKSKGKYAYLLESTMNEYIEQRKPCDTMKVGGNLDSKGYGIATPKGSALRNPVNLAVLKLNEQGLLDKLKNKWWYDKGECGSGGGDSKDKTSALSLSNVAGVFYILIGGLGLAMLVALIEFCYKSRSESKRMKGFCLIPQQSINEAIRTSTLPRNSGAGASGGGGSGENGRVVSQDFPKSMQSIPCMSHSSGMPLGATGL
smiles,measurement,setting,value
CCOC1Oc2ccc(OS(C)(=O)=O)cc2C1(C)C (centres undefined),outcome,NCBI gene 24521,inactive
Cc1cc(C)nc(NC(=O)NS(=O)(=O)c2ccccc2C(=O)OC2COC2)n1,outcome,[1],inactive
same,outcome,[2],inactive
O=C(Nc1ccccc1)Nc1cnns1,outcome,[1],inactive
same,outcome,[3],inactive
CCCN(CCOc1c(Cl)cc(Cl)cc1Cl)C(=O)n1ccnc1,outcome,[4],inactive
same,AC50,[2],8.01 µM (active)
CCS(=O)(=O)c1cccnc1S(=O)(=O)NC(=O)Nc1nc(OC)cc(OC)n1,outcome,[4],inactive
Oc1ccc(Cl)cc1Cc1ccccc1,outcome,[5],inactive
same,AC50,[6],7.84 µM (active) [middle of 6 runs]
same,outcome,[7],inactive
O=S(=O)(O)C(F)(F)C(F)(F)C(F)(F)C(F)(F)C(F)(F)C(F)(F)C(F)(F)C(F)(F)F,outcome,[5],inactive
CCC(C)Nc1c([N+](=O)[O-])cc(C(C)(C)C)cc1[N+](=O)[O-] (centres undefined),outcome,[5],inactive
O=[N+]([O-])c1c(Cl)c(Cl)c(Cl)c(Cl)c1Cl,outcome,[8],inactive
same,outcome,[9],inactive
COc1nn(CSP(=S)(OC)OC)c(=O)s1,outcome,[10],inactive
same,AC50,[9],13.1 µM (active)
CNC(=O)CSP(=S)(OC)OC,outcome,[10],inactive
same,outcome,[9],inactive
CCCN(CCC)c1c([N+](=O)[O-])cc(C(F)(F)F)cc1[N+](=O)[O-],outcome,[6],inactive
same,AC50,[9],16.5 µM (active)
N#CN,outcome,[11],inactive
CCOCN(C(=O)CCl)c1c(C)cccc1CC,AC50,[10],1.88 µM (active)
same,AC50,[9],1.45 µM (active)
CCC(C)(NC(=O)c1cc(Cl)c(C)c(Cl)c1)C(=O)CCl (centres undefined),AC50,[10],25 µM (active)
same,AC50,[9],0.0105 µM (active)
ClC1C(Cl)C(Cl)C(Cl)C(Cl)C1Cl (centres undefined),outcome,[8],inactive
same,outcome,[10],inactive
same,outcome,[7],inactive
same,AC50,[9],14.1 µM (active)
same,outcome,[9],inactive
O=C(O)CCCOc1ccc(Cl)cc1Cl,outcome,[10],inactive
same,outcome,[9],inactive
CCOc1nc(NC)nc(NC(=O)NS(=O)(=O)c2ccccc2C(=O)OC)n1,outcome,[6],inactive
CN1CSC(=S)N(C)C1,outcome,[8],inactive
COC(=O)c1ccccc1S(=O)(=O)NC(=O)Nc1nc(C)nc(OC)n1,outcome,[10],inactive
CCN(CC)C(=O)SCc1ccc(Cl)cc1,AC50,[10],22.2 µM (active)
same,AC50,[9],13.5 µM (active)
CC1(C)C(C=C(Cl)Cl)C1C(=O)OC(C#N)c1ccc(F)c(Oc2ccccc2)c1 (centres undefined),outcome,[10],inactive
same,AC50,[9],10.8 µM (active)
C#CCN1C(=O)COc2cc(F)c(N3C(=O)C4=C(CCCC4)C3=O)cc21,outcome,[8],inactive
O=S1OCC2C(CO1)C1(Cl)C(Cl)=C(Cl)C2(Cl)C1(Cl)Cl (centres undefined),outcome,[10],inactive
same,outcome,[9],inactive
O=C1c2ccccc2C(=O)N1SC(Cl)(Cl)Cl,outcome,[9],inactive
CC(C)OC(=O)Nc1cccc(Cl)c1,AC50,[10],17.1 µM (active)
same,AC50,[9],4.63 µM (active)
O=C(O)COc1ccc(Cl)cc1Cl,outcome,[10],inactive
same,outcome,[7],inactive
COc1cc(OC)nc(NC(=O)NS(=O)(=O)c2cc(NC=O)ccc2C(=O)N(C)C)n1,outcome,[2],inactive
